# Laboratory results from paper PMC7862700, “An all-to-all approach to the identification of sequence-specific readers for epigenetic DNA modifications on cytosine”.
# Assays:
# Test in all cases: DAPPL (digital affinity profiling via proximity ligation, sequencing); 10 mM Tris-HCl pH 7.5, 50 mM NaCl, 1 mM DTT, 4% glycerol, room temperature, 30 min; GST-TFs on glutathione beads, 16-mer random dsDNA library, 0.1% formaldehyde crosslink after washing; high values mean tight binding
# Details in all cases: protein: recombinant; tags: N-terminal GST; dsDNA, one strand shown
# [1] = target: T1, FLI1 (Homo sapiens, UniProt Q01543 1-452)
# T1 sequence: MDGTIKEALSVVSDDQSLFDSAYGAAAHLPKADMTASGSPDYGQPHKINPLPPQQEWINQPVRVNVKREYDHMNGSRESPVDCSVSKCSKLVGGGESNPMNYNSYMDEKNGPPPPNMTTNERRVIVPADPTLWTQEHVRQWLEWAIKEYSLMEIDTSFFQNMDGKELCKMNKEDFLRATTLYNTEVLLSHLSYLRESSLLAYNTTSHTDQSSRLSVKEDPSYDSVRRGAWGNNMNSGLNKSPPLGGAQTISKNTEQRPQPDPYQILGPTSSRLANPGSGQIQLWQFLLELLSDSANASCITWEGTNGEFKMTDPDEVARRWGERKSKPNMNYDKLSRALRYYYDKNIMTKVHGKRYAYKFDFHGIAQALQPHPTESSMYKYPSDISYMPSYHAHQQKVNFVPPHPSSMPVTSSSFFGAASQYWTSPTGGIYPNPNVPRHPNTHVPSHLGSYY
# Outline: (§1)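 The binding signal reported is, for every hexamer, its read frequency for a factor over its read frequency for the tag-only sample. Reads came from pools of yeast-expressed, GST-fused human transcription factors on glutathione beads, barcoded with DNA and mixed with that sample, which were incubated with 200 nmole of a random double-stranded 16-mer DNA library in Tris/NaCl/DTT/glycerol buffer at room temperature for 30 min. After washing, the pools were crosslinked with 0.1% formaldehyde, proximity-ligated with BsaI/T4 ligase for 1 h at 37 °C, PCR-amplified and sequenced on an Illumina NextSeq500.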
# [2] = target: T2, ELK1 (Homo sapiens, UniProt P19419 1-428)
# T2 sequence: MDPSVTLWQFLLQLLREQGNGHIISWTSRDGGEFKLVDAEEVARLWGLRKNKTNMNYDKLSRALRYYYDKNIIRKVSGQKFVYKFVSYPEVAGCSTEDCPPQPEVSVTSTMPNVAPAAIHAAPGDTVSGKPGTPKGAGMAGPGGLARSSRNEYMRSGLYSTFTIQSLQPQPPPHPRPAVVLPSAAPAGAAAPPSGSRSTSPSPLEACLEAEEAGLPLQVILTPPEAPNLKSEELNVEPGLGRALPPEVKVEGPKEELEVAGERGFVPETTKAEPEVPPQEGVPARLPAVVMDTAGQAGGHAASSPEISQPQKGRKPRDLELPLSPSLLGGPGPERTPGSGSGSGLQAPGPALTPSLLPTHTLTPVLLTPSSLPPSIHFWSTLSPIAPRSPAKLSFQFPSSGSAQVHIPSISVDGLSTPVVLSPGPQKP
# Outline: as §1
# [3] = target: T3, GABPA (Homo sapiens, UniProt Q06546 1-454)
# T3 sequence: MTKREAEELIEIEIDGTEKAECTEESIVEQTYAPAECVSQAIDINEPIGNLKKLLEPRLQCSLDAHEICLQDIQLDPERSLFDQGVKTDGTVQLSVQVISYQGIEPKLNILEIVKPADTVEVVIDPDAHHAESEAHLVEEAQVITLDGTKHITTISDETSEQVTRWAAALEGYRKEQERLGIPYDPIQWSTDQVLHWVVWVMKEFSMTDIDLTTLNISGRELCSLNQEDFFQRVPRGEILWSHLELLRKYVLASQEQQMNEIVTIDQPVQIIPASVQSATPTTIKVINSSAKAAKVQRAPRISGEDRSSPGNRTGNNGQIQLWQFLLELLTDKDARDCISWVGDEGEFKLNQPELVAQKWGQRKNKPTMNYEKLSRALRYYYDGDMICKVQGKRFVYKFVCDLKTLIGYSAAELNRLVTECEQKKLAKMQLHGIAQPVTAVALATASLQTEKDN
# Outline: as §1
# [4] = target: T4, ERG (Homo sapiens, UniProt P11308 1-479)
# T4 sequence: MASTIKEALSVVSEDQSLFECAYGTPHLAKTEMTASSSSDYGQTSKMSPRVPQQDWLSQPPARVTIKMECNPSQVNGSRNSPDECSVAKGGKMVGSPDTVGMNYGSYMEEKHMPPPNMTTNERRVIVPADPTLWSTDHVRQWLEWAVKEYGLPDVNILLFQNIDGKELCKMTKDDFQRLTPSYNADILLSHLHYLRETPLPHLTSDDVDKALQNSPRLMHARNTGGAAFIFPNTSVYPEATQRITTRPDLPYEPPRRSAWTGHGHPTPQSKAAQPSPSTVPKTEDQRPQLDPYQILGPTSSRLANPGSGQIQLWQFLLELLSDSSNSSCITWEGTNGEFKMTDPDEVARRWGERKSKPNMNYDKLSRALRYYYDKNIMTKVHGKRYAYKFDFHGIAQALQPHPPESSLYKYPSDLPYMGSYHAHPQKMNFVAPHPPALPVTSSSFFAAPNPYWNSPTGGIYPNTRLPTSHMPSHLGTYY
# Outline: as §1
# [5] = target: ELF1 (Homo sapiens, UniProt P32519 1-619)
# Outline: as §1
# [6] = target: T5, EHF (Homo sapiens, UniProt Q9NZC4 1-300)
# T5 sequence: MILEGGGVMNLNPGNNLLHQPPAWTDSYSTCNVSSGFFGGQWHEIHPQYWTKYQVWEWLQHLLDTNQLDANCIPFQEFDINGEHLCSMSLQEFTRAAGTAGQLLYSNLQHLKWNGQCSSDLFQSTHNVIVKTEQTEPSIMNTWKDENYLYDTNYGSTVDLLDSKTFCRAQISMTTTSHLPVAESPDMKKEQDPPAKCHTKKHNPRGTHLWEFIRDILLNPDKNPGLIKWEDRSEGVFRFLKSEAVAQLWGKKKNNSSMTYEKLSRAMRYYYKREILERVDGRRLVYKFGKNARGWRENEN
# Outline: as §1
# [7] = target: SPI1 (Homo sapiens, UniProt P17947 1-270)
# Outline: as §1
# [8] = target: SPIB (Homo sapiens, UniProt Q01892 1-262)
# Outline: as §1
# [9] = target: T6, ELK3 (Homo sapiens, UniProt P41970 1-407)
# T6 sequence: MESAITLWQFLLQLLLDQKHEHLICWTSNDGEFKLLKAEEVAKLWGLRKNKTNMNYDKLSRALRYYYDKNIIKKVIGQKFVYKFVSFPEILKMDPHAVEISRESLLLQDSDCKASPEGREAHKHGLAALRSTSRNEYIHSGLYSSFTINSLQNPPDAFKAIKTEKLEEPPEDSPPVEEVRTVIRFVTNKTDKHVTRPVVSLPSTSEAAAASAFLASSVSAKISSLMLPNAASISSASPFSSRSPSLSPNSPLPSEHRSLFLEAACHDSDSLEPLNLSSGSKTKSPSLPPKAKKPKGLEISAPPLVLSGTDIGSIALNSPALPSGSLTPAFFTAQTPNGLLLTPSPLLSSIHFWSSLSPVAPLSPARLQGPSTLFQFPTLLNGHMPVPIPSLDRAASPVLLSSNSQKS
# Outline: as §1
# Chain of SPIB (Q01892 whole entry): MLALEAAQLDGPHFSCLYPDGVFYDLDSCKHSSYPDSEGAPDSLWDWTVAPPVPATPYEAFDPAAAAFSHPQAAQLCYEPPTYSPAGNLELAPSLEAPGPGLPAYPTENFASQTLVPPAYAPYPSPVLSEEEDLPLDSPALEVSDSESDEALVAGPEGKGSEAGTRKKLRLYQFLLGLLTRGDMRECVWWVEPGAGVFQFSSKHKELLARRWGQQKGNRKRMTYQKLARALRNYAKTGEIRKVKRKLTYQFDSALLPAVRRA
# Chain of ELF1 (P32519 whole entry): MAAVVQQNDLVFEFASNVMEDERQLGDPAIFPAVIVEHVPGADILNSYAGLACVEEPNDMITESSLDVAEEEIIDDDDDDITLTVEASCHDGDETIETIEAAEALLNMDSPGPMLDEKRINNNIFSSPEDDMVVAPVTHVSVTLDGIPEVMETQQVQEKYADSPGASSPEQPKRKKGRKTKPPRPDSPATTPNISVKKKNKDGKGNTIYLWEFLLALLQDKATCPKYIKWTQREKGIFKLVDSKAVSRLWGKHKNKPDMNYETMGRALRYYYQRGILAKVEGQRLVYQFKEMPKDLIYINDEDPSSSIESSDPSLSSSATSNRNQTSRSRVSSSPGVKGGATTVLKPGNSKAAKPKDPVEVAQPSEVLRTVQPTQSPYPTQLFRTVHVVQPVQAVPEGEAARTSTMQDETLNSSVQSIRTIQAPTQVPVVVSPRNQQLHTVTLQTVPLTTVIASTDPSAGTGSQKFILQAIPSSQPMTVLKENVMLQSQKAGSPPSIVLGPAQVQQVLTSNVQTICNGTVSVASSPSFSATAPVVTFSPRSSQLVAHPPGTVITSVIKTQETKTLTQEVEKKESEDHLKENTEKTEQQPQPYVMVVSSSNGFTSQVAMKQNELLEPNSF
Sequence,binding signal [1],binding signal [2],binding signal [3],binding signal [4],binding signal [5],binding signal [6],binding signal [7],binding signal [8],binding signal [9]
TACGCT,"1.3 fold enrichment (6-mer frequency, TF over GST control)","1.26 fold enrichment (6-mer frequency, TF over GST control)","1.4 fold enrichment (6-mer frequency, TF over GST control)","1.34 fold enrichment (6-mer frequency, TF over GST control)","1.34 fold enrichment (6-mer frequency, TF over GST control)","1.25 fold enrichment (6-mer frequency, TF over GST control)","1.31 fold enrichment (6-mer frequency, TF over GST control)","1.18 fold enrichment (6-mer frequency, TF over GST control)","1.36 fold enrichment (6-mer frequency, TF over GST control)"
ATTCTC,"1.35 fold enrichment (6-mer frequency, TF over GST control)","1.27 fold enrichment (6-mer frequency, TF over GST control)","1.32 fold enrichment (6-mer frequency, TF over GST control)","1.25 fold enrichment (6-mer frequency, TF over GST control)","1.24 fold enrichment (6-mer frequency, TF over GST control)","1.27 fold enrichment (6-mer frequency, TF over GST control)","1.27 fold enrichment (6-mer frequency, TF over GST control)","1.32 fold enrichment (6-mer frequency, TF over GST control)","1.42 fold enrichment (6-mer frequency, TF over GST control)"
TCTTCT,"1.3 fold enrichment (6-mer frequency, TF over GST control)","1.29 fold enrichment (6-mer frequency, TF over GST control)","1.21 fold enrichment (6-mer frequency, TF over GST control)","1.23 fold enrichment (6-mer frequency, TF over GST control)","1.25 fold enrichment (6-mer frequency, TF over GST control)","1.14 fold enrichment (6-mer frequency, TF over GST control)","1.22 fold enrichment (6-mer frequency, TF over GST control)","1.19 fold enrichment (6-mer frequency, TF over GST control)","1.25 fold enrichment (6-mer frequency, TF over GST control)"
TATGCT,"1.28 fold enrichment (6-mer frequency, TF over GST control)","1.28 fold enrichment (6-mer frequency, TF over GST control)","1.32 fold enrichment (6-mer frequency, TF over GST control)","1.26 fold enrichment (6-mer frequency, TF over GST control)","1.29 fold enrichment (6-mer frequency, TF over GST control)","1.33 fold enrichment (6-mer frequency, TF over GST control)","1.41 fold enrichment (6-mer frequency, TF over GST control)","1.33 fold enrichment (6-mer frequency, TF over GST control)","1.22 fold enrichment (6-mer frequency, TF over GST control)"
ATAGAA,"1.02 fold enrichment (6-mer frequency, TF over GST control)","1.04 fold enrichment (6-mer frequency, TF over GST control)","1.04 fold enrichment (6-mer frequency, TF over GST control)","1.06 fold enrichment (6-mer frequency, TF over GST control)","1.05 fold enrichment (6-mer frequency, TF over GST control)","1.07 fold enrichment (6-mer frequency, TF over GST control)","1.16 fold enrichment (6-mer frequency, TF over GST control)","1.08 fold enrichment (6-mer frequency, TF over GST control)","1.13 fold enrichment (6-mer frequency, TF over GST control)"
CGAACC,"1.1 fold enrichment (6-mer frequency, TF over GST control)","1.29 fold enrichment (6-mer frequency, TF over GST control)","1.22 fold enrichment (6-mer frequency, TF over GST control)","1.15 fold enrichment (6-mer frequency, TF over GST control)","1.23 fold enrichment (6-mer frequency, TF over GST control)","1.19 fold enrichment (6-mer frequency, TF over GST control)","1.17 fold enrichment (6-mer frequency, TF over GST control)","1.13 fold enrichment (6-mer frequency, TF over GST control)","1.21 fold enrichment (6-mer frequency, TF over GST control)"
TAAAAG,"1.12 fold enrichment (6-mer frequency, TF over GST control)","1.18 fold enrichment (6-mer frequency, TF over GST control)","1.24 fold enrichment (6-mer frequency, TF over GST control)","1.1 fold enrichment (6-mer frequency, TF over GST control)","1.12 fold enrichment (6-mer frequency, TF over GST control)","1.16 fold enrichment (6-mer frequency, TF over GST control)","1.31 fold enrichment (6-mer frequency, TF over GST control)","1.18 fold enrichment (6-mer frequency, TF over GST control)","1.15 fold enrichment (6-mer frequency, TF over GST control)"
